For test [1], the target named is Glucocorticoid receptor (Homo sapiens) (UniProt P04150). The test can be described thus: ATG_GR_TRANS: Attagene TRANS-FACTORIAL HepG2 Assay for human Glucocorticoid Receptor (GR) (AID 2282978).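 Also: activators score as hits since higher reporter transcript over DMSO is fitted.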 As to conditions: HepG2 Attagene TRANS GR reporter, mRNA transcription. The method, boiled down:
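HepG2 cells transiently transfected with GAL4-UAS reporter units and exogenous GR-Gal4 chimera, dosed 24 h. Reporter mRNA by RT-PCR, FAM labeling, HpaI digest and capillary electrophoresis; gain-of-signal fit versus DMSO.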

Test [2] concerns the target Oxysterols receptor LXR-beta (Homo sapiens) (UniProt P55055). The test can be described thus: ATG_LXRb_TRANS: Attagene TRANS-FACTORIAL HepG2 Assay for human Liver X Receptor beta (LXRb) (AID 2282981). As to conditions: HepG2 Attagene TRANS GAL4-LXRb reporter, mRNA. In outline: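 Gain-of-signal mRNA reporter endpoint, DMSO as negative control. Transiently transfected HepG2 cells carrying the NR-Gal4 chimera and GAL4-UAS reporter units were treated 24 h; transcripts quantified by RT-PCR and capillary electrophoresis fluorescence.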

A short description of test [3]: ATG_M_32_TRANS: Attagene TRANS-FACTORIAL HepG2 Assay for M32 Transcription Factor (Internal Marker) (AID 2282984).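 Also: transcript level of a background control reporter unit measured by RT-PCR and capillary electrophoresis.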 As to conditions: HepG2 Attagene TRANS M32 internal marker reporter. In outline: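 Capillary electrophoresis of 6-FAM-labelled reporter fragments gives the signal; data fitted for gain over DMSO negative control. Source: HepG2 cells bearing transient multiple reporter transcription units, 24 h exposure.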

Test [4] concerns the target Transcriptional activator Myb (Homo sapiens) (UniProt P10242). The test can be described thus: ATG_Myb_CIS: Attagene CIS-FACTORIAL HepG2 Assay for human Myeloblastosis (Myb) Proto-Oncogene Transcription Factor (AID 2282986; active = hit-call score of the fitted dose curve at least 0.9, where 1 is the maximum; inactive = score below 0.9). Conditions: HepG2 Attagene CIS-FACTORIAL Myb reporter transcription; actives raise or lower the signal. In outline:
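Transiently transfected HepG2 cells carrying a multiplexed cis-promoter reporter set report endogenous Myb activity after 24 h compound exposure. Reporter mRNA is read by RT-PCR with capillary electrophoresis of fluorescent products, fitted bidirectionally against DMSO.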

For test [5], the target named is Nuclear respiratory factor 1 (Homo sapiens) (UniProt Q16656). The test can be described thus: ATG_NRF1_CIS: Attagene CIS-FACTORIAL HepG2 Assay for human Nuclear Respiratory Factor 1 (NRF1) Orphan Gene (AID 2282987; active = hit-call score of the fitted dose curve at least 0.9, where 1 is the maximum; inactive = score below 0.9). As to conditions: HepG2 NRF1 cis-element reporter, Attagene multiplex; actives raise or lower the signal. In outline: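 HepG2 cells transiently transfected with multiple cis-regulated reporter units, exposed 24 h. Reporter mRNAs measured by RT-PCR, fluorescent labelling, HpaI digestion and capillary electrophoresis; bidirectional fitting against DMSO.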

The nature of test [6]: ATG_NFI_CIS: Attagene CIS-FACTORIAL HepG2 Assay for human Nuclear Factor I (NFI) (AID 2282989; active = hit-call score of the fitted dose curve at least 0.9, where 1 is the maximum; inactive = score below 0.9). Conditions: HepG2 cis-regulatory reporter, NFI response element transcription; actives raise or lower the signal. In outline: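 After transient transfection of HepG2 with cis-promoter reporter constructs and 24 h dosing, RNA is reverse-transcribed, amplified, 6-FAM end-labelled and HpaI-digested before capillary analysis. Bidirectional curve fitting against DMSO.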

Test [7] addresses Bile acid receptor (Homo sapiens) (UniProt Q96RI1). Nature of the test: ATG_FXR_TRANS: Attagene TRANS-FACTORIAL HepG2 Assay for Farnesoid X Receptor (FXR) (AID 2282979).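 Also: hits raise reporter mRNA above DMSO so AC50 marks FXR activation.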 Conditions: HepG2 Attagene TRANS FXR-GAL4 reporter transcription. The method, boiled down:
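Reporter transcripts from transfected HepG2 cells were measured 24 h after dosing, using RT-PCR with capillary electrophoresis of 6-FAM-labelled fragments. The read-out reflects activity of exogenous FXR-Gal4 chimera on GAL4-UAS units, with induction relative to DMSO.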

Test [8] addresses Oxysterols receptor LXR-alpha (Homo sapiens) (UniProt Q13133). The test can be described thus: ATG_LXRa_TRANS: Attagene TRANS-FACTORIAL HepG2 Assay for human Liver X Receptor alpha (LXRa) (AID 2282980). Conditions: HepG2 Attagene TRANS reporter, LXRa transactivation. In outline: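 Chemical-induced reporter mRNA measured by RT-PCR with fluorescent labelling and capillary electrophoresis after 24 h dosing of transiently transfected HepG2 cells expressing exogenous NR-Gal4 chimeras; increases scored against DMSO baseline.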

A short description of test [9]: ATG_M_06_TRANS: Attagene TRANS-FACTORIAL HepG2 Assay for M06 Transcription Factor (Internal Marker) (AID 2282983). Conditions: HepG2 Attagene TRANS M06 internal marker reporter. The method, boiled down: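 Cells: HepG2, transient multi-reporter transfection. Exposure: 24 h. Detection: RT-PCR, 6-FAM labelling, HpaI digestion (2 h, 37 °C), capillary electrophoresis. Baseline: DMSO.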

For test [10], the target named is Nuclear receptor subfamily 4 group A member 2 (Homo sapiens) (UniProt P43354). Nature of the test: ATG_NURR1_TRANS: Attagene TRANS-FACTORIAL HepG2 Assay for human Nuclear Receptor Related Protein 1 (NURR1) (AID 2282985). As to conditions: HepG2 Attagene TRANS reporter, mRNA readout. The method, boiled down:
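HepG2 / transient MRTU transfection / 24 h compound exposure / RT-PCR + CE fluorescence of reporter mRNA / gain-of-signal vs DMSO.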

Results filed as inconclusive are left out. Activity calls are given as the source filed them. The calls were made as follows, unless noted: active = hit-call score of the fitted dose curve at least 0.9, where 1 is the maximum; inconclusive = response in the unintended direction; inactive = score below 0.9.

This is an account of results in PubChem BioAssay (EPA / NIEHS).

Sequence of Oxysterols receptor LXR-alpha (Homo sapiens) (Q13133 whole entry, looked up, the tested form may be a part): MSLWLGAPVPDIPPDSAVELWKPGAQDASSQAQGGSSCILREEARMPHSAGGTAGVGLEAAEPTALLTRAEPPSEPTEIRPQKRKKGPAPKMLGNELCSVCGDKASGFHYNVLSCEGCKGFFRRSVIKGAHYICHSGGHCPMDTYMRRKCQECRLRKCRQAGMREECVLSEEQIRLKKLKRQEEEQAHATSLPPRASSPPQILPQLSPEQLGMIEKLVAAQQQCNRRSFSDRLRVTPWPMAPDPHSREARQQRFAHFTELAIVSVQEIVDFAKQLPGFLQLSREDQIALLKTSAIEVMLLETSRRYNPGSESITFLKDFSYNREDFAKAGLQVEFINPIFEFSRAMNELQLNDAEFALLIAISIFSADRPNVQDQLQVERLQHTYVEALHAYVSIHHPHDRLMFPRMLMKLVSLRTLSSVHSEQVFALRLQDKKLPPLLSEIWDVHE
Sequence of Transcriptional activator Myb (Homo sapiens) (P10242 whole entry, looked up): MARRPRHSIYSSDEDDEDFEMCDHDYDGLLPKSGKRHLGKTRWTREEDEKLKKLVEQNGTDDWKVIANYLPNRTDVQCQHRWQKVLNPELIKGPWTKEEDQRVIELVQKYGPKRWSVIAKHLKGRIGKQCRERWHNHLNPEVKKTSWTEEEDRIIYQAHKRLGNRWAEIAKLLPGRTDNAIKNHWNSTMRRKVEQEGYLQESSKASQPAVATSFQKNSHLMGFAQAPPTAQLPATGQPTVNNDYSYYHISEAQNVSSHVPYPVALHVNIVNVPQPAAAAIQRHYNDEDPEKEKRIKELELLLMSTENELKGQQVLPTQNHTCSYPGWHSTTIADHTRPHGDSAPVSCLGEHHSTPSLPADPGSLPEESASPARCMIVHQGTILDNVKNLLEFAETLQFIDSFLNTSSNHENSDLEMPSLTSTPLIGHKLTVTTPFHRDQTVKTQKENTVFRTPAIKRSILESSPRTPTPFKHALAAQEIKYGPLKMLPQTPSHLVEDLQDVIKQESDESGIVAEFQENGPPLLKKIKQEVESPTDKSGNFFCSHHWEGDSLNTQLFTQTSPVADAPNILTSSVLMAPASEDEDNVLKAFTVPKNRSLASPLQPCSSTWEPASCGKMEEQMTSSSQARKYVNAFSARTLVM
Sequence of Oxysterols receptor LXR-beta (Homo sapiens) (P55055 whole entry, looked up, the tested form may be a part): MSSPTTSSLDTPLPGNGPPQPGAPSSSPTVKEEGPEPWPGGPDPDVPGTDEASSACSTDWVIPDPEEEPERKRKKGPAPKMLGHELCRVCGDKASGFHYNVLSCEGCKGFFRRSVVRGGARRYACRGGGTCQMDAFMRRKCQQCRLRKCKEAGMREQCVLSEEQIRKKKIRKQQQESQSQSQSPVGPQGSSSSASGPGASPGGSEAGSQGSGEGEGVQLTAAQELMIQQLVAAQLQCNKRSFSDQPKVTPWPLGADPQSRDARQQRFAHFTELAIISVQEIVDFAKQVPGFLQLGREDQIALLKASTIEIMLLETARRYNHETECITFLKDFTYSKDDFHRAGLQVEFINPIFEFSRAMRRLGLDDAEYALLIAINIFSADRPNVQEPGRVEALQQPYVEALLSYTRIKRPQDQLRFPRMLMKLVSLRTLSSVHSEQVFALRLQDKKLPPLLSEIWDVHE
Sequence of Glucocorticoid receptor (Homo sapiens) (P04150 whole entry, looked up, the tested form may be a part): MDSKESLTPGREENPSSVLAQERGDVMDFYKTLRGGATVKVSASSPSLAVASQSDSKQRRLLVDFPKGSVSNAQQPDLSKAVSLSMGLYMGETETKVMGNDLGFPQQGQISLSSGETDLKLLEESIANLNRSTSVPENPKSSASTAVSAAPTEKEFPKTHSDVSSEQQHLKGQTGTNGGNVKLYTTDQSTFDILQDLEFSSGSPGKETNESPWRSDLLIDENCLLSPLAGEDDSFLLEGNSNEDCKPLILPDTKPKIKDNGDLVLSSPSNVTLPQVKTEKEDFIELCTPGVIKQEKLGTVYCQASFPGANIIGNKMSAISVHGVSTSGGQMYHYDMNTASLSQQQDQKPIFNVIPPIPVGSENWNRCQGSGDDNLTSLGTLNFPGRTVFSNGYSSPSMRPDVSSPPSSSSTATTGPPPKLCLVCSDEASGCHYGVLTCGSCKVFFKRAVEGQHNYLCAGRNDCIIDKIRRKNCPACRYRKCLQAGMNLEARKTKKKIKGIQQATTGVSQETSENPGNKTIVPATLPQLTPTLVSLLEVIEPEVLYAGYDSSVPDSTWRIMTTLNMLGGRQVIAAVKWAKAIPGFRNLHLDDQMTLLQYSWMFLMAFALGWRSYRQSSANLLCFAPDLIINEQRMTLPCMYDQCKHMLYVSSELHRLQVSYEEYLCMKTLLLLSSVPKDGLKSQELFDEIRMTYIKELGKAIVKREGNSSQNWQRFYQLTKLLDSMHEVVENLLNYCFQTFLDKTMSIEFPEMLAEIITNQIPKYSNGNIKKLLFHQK
Sequence of Nuclear respiratory factor 1 (Homo sapiens) (Q16656 whole entry, looked up): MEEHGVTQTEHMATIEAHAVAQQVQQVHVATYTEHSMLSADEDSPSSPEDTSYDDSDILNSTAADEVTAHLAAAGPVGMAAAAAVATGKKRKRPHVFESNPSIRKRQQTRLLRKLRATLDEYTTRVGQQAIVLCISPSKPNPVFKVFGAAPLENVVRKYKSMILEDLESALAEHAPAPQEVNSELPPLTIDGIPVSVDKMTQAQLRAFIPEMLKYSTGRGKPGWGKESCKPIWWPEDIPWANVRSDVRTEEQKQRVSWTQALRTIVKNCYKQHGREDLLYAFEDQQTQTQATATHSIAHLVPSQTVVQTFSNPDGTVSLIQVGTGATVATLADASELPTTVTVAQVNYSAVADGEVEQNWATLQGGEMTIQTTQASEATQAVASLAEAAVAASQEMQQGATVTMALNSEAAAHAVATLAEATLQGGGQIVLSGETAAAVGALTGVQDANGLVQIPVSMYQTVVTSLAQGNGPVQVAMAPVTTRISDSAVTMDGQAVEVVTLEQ
Sequence of Nuclear receptor subfamily 4 group A member 2 (Homo sapiens) (P43354 whole entry, looked up): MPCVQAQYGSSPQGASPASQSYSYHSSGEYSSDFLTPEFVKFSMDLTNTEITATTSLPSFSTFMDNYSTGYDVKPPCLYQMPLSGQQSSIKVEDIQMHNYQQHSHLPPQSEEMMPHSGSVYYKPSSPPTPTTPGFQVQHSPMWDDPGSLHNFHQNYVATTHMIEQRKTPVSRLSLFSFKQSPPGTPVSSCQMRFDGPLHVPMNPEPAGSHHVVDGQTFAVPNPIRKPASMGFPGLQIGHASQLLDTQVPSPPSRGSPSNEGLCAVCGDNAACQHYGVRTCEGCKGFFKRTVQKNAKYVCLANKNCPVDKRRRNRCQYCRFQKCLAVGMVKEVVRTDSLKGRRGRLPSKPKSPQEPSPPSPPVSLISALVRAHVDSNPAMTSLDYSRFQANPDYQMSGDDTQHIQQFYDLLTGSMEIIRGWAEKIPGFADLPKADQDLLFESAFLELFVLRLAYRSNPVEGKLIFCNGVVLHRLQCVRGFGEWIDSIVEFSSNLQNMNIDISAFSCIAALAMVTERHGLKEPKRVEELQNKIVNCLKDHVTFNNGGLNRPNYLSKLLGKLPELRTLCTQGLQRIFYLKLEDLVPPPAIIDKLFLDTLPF
Sequence of Bile acid receptor (Homo sapiens) (Q96RI1 whole entry, looked up, the tested form may be a part): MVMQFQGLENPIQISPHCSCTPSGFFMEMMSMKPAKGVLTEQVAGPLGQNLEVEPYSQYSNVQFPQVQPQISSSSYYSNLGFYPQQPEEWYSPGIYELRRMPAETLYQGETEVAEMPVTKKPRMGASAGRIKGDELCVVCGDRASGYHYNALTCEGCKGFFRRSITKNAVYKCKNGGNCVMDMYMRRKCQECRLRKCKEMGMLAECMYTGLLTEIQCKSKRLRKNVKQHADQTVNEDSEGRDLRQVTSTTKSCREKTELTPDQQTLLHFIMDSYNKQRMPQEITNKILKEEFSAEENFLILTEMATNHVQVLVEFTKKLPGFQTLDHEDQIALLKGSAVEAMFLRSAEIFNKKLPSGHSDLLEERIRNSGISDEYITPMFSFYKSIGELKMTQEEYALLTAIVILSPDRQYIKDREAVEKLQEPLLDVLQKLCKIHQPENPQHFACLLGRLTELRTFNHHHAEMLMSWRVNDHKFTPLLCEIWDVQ

As for `CC(=O)c1ccc2c(c1)[C@H](NC(=O)c1ccc(F)cc1)[C@@H](O)C(C)(C)O2`, the molecule was called inactive in test [1], in test [2], in test [3], in test [4], in test [5] and in test [6].
With `Cc1c(-c2cccnc2)c2ccccc2n1CCCCC(=O)O`, the call in test [7], in test [2], in test [4], in test [5] and in test [6] was inactive.
For the molecule `CCCCC(CC)COC(=O)c1ccc(C(=O)OCC(CC)CCCC)cc1` (stereo not given), the call in [7], in test [8], in test [9], in test [5] and in test [6] was inactive.
Take `O=C(O)c1cccc(Oc2ccccc2)c1`: the call in test [1], in [9], in test [4], in test [5] and in test [6] was inactive.
As a reminder, the AC50 is the concentration at which the activity in the assay is half-maximal. Take `COC(=O)c1ccccc1O`: the AC50 in test [8] is 25.8 µM (active); in test [2], 25.5 µM (active). In addition, the call in [9], in test [3], in test [10], in test [5] and in test [6] was inactive.
Regarding `O=c1[nH]c2ccc(S(=O)CCN3CCC(Cc4ccc(F)cc4)CC3)cc2o1` (stereo not given), the call in test [1], in test [2], in [9], in [10] and in [5] was inactive. Besides, the AC50 in [6] was 100 µM (active).
Regarding `Cc1ccc(O)cc1`, the molecule was classed as inactive in test [1], in test [9], in [4], in test [5] and in test [6].
For the molecule `CC(C)(O)c1coc(S(=O)(=O)NC(=O)Nc2c3c(cc4c2CCC4)CCC3)c1`, the call in test [1], in [2], in test [3], in test [10], in test [4] and in test [5] was inactive. In test [6], the molecule was called inactive.
For the molecule `CN(C)c1ccc(Cc2ccc(N(C)C)cc2)cc1`, the result in test [7], in test [2], in [9] and in [5] was inactive. The AC50 was 49.1 µM (active) in [10] and 180 µM (active) in [6].
Consider `NC(=O)NO`, for which the molecule was called inactive in test [1], in [9], in test [5] and in [6].
With `Nc1cccc(N)c1`, the molecule was classed as inactive in test [7], in [2], in test [9], in [10], in test [4] and in test [5]. In [6], the molecule was classed as inactive.
For the molecule `Cc1ccc(N)cc1O`, the molecule was called inactive in test [1], in [9], in test [4], in test [5] and in test [6].
On to `COC(=O)c1c(Cl)c(Cl)c(C(=O)OC)c(Cl)c1Cl`, for which the call in test [7], in test [8], in test [3], in [10], in test [4] and in test [5] was inactive. Besides, the call in test [6] was inactive.
As for `CCCCCCCCO`, the call in test [1], in test [4], in test [5] and in test [6] was inactive.
Consider `CC(C)CC(C)(O)C#CC(C)(O)CC(C)C` (stereo not given), for which the call in [1], in test [5] and in test [6] was inactive.
`CCc1cc(SCc2sc(-c3ccc(C(F)(F)F)cc3)nc2CN2CCN(c3ccc(OC)cc3)CC2)ccc1OCC(=O)O`: the molecule was classed as inactive in [7], in test [8], in test [2], in test [9], in test [3] and in test [10]. Further, the outcome in test [4], in test [5] and in [6] was inactive.
Consider `CCCCCCCCCCCCCCCO`, for which the outcome in test [7], in test [9], in [3], in [4], in test [5] and in test [6] was inactive.
Take `CC[C@H]1CC[C@H](NCc2cc3c(cc2OC)[C@H]2C[C@H]2C(=O)N3C)[C@H](c2ccccc2)N1`: the molecule was called inactive in test [1], in test [2], in test [9], in test [10], in [4] and in [5]. The AC50 in test [6] is 46.5 µM (active).
In the case of `COC(=O)CC(=O)OC`, the call in test [1], in test [9], in test [10], in test [4], in test [5] and in test [6] was inactive.
Take `O=C(O)CC(O)C(=O)O` (stereo not given): the result in [9], in test [5] and in [6] was inactive.
For the molecule `O=C(O)CCN(C1(C(=O)NO)CCCC1)S(=O)(=O)c1ccc(Oc2ccc(F)cc2)cc1`, the outcome in test [5] and in test [6] was inactive.
As to `Cc1ccc(C)c(O)c1`, the result in test [9], in [3], in [4], in test [5] and in test [6] was inactive.
With `CCOC(=O)COc1ccc2c(c1)CC(NCC(O)c1cccc(Cl)c1)CC2` (stereo not given), the molecule was called inactive in [3], in test [10], in test [4], in test [5] and in test [6].
With `O=C(O)c1cccc(N(Cc2cccnc2)c2ccc(OC(F)F)c(OC(F)F)c2)c1`, the result in test [8], in test [9], in test [3], in test [5] and in test [6] was inactive.
